Experimental data as given in PubChem BioAssay.
Activity calls are given as the source filed them.

Experiment: S. cerevisiae RM11-1a growth modifiers, primary screen, strain RM11-1a, OD600, basal, 24 h (AID 1177);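 note: cultures grown under basal conditions with no added stressor; test concentration not given here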
Conditions: OD600, 24 h, higher = more signal, called active from +8 up or from −8 down

z-score, active:
Cc1ccc(F)cc1S(=O)(=O)N[C@@H]1CCN(Cc2ccc(Oc3ccccc3)cc2)C1 -9.2
C=CC[C@H](OC(=O)Nc1ccc(OC)cc1)c1ccc(O)c2ccccc12 -20

z-score, inactive:
O=C1O[C@@H](c2ccccc2)[C@@H](c2ccccc2)N2[C@@H](c3ccc(O)cc3)[C@]3(C(=O)Nc4ccc(C#CCCO)cc43)[C@@H](C(=O)Nc3nc4ccccc4s3)[C@H]12 0.948
C=CCOC(=O)[C@@H]1[C@H]2C(=O)O[C@H](c3ccccc3)[C@H](c3ccccc3)N2[C@H](c2ccc(OCCOC(=O)[C@H]3C[C@H]4C(=O)N[C@@H](CCCCN(C)C)C(=O)N4[C@H]3c3cccc(OCCO)c3)cc2)[C@@]12C(=O)Nc1ccc(I)cc12 1.17
Cc1c(NC(=O)/C(C#N)=C/C=C/c2ccc(N(C)C)cc2)c(=O)n(-c2ccccc2)n1C -0.246
O=C1C2C=CC(C(O)c3cc(C(F)(F)F)cc(C(F)(F)F)c3)N(Nc3ccc([N+](=O)[O-])cc3)C2C(=O)N1c1ccccc1 (centres undefined) 0.565
O=C1NC(=O)C2C1C=CC(C(O)c1cc(C(F)(F)F)cc(C(F)(F)F)c1)N2Nc1ccc(Cl)cc1Cl (centres undefined) 1.1
CO[C@H]1O[C@H](CO)[C@@H](OC(=O)Nc2ccccc2-c2ccccc2)[C@H](OC(=O)Nc2ccc3c(c2)OCO3)[C@@H]1OC(=O)Nc1ccc2c(c1)OCO2 2.9
CCOC(=O)C1=CC[C@@H](c2ccccc2)N(S(=O)(=O)c2ccc(C)cc2)C1 1.82
Cc1ccc(S[C@]2(C(=O)NCC(F)(F)F)CC(=O)N(Cc3ccccc3)[C@@H]2c2ccc(CO)cc2)cc1 -0.629
CC(C)CNC(=O)[C@@H]1c2ccccc2C(=O)N(Cc2cc(F)cc(C(F)(F)F)c2)[C@H]1c1ccc(CO)cc1 -0.604
CCN(CC)c1ccc(N2CC=CC34O[C@@H]5/C=C\CCC(C)OC(=O)C5[C@H]3C(=O)N(CCO)[C@@H]4C2=O)cc1 (some centres undefined) -0.481
COc1ccccc1CN1C(=O)c2ccccc2[C@@H](C(=O)NC(C)C)[C@@H]1c1ccc(CO)cc1 -0.108
[N-]=[N+]=NCc1ccccc1[C@H]1OC(c2ccc(OCCCO)cc2)=N[C@@]1(CCS(=O)(=O)c1ccccc1)C(N)=O -0.296
C=CCOC(=O)[C@@H]1[C@H]2C(=O)O[C@H](c3ccccc3)[C@H](c3ccccc3)N2[C@H](c2ccc(OCCOC(=O)[C@H]3C[C@H]4C(=O)N[C@@H](CCCC[N+](C)(C)C)C(=O)N4[C@H]3c3ccc(O)cc3)cc2)[C@@]12C(=O)Nc1ccc(I)cc12 2.12
C=C(CCCC)/C(=C/C[C@@H](OC(C)=O)c1ccc(CO)o1)c1cc(C(=O)OC)ccc1OC 0.0168
CC(C)C(O)C1C=CC2C(=O)N(C)C(=O)C2N1N(c1ccccc1)c1ccccc1 (centres undefined) 0.879
C=CCNC(=O)[C@@H]1[C@H]2C(=O)O[C@H](c3ccccc3)[C@H](c3ccccc3)N2[C@H](c2ccc(OCCO)cc2)[C@@]12C(=O)N(C(=O)OCCOC)c1ccc(C#CC3=CCCCC3)cc12 2.57
COCCOC(=O)N1C(=O)[C@@]2(c3cc(C#Cc4ccc(OC)cc4)ccc31)[C@H](C(=O)N1CCCCCCC1)[C@H]1C(=O)O[C@H](c3ccccc3)[C@H](c3ccccc3)N1[C@@H]2c1ccc(O)cc1 0.868
COC(=O)Cn1c(C(=O)N2CCCC2)cc2c1C[C@H]1CN(C(=O)c3ccccc3)[C@@](Cc3ccc(F)cc3)(C(=O)OC)[C@@H]21 -1.54
NCCCCCNC(=O)[C@@H]1C[C@@H]2C(=O)N[C@@H](CCCCN)C(=O)N2[C@@H]1c1cccc(OCCO)c1 -0.0041
Cc1ccc(S[C@]2(C(=O)NC(C)C)CC(=O)N(Cc3ccccc3C(F)(F)F)[C@@H]2c2ccc(CO)cc2I)cc1 -2.43
COCCOC(=O)N1C(=O)[C@@]2(c3cc(C#CC4(O)CCCCCC4)ccc31)[C@H](C(N)=O)[C@H]1C(=O)O[C@H](c3ccccc3)[C@H](c3ccccc3)N1[C@@H]2c1ccccc1OCCO 2.26
COCC(=C=CC[C@H](O)c1cccc(OCCO)c1)C[C@H](O)c1ccccn1 1.07
